Hits are enriched below; roughly 8.8% of the tested compounds scored in any of these assays.
KB-V1 MDR tox: kills drug-selected multidrug resistant KB-V1 cells; KB-V1 MDR cells viability, CellTiter-Glo, 72 h; Potency, µM (top dose mostly 46.1 µM), most hits filed as cytotoxic; 400,000 compounds, 3.4% hits; AID 1347076; note: nearly all actives have a fitted effect of over 60% in size
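KB-V1 MDR subline cells in DMEM (phenol-red free, 10% FBS) exposed to compounds in qHTS concentration series for 72 h at 37 degrees C. Viability read by CellTiter-Glo luminescence; concentration-effect curves fitted after normalization and correction.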
HT1080 IDH1KD tx: HT-1080 IDH1 knockdown cell toxicity (counter line); HT-1080 IDH1 knockdown viability, ATP luminescence, 48 h; Potency, µM (highest dose often 46.1 µM), hits mostly cytotoxic; 360,000 compounds, 2% hits; AID 686971
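After a 2 h attachment period, IDH1KD HT-1080 cells took pin-transferred compound for 48 h at 37 °C; ATP-based luminescence after 10 min room-temperature reagent incubation reported viability.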
KB-3-1 tox: kills parental KB-3-1 adenocarcinoma cells. Potency, µM (titrated, usually from 46.1 µM), usual class: cytotoxic. 400,000 compounds, 1.4% hits. KB-3-1 viability, CellTiter-Glo ATP luminescence, 72 h; note: nearly all actives have a fitted effect of over 60% in size
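Using CellTiter-Glo luminescence, growth of non-resistant KB-3-1 adenocarcinoma cells is assessed 72 h after pin-tool compound addition at 37 °C. Normalized responses across the concentration series yield fitted curves.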
IL1B secr inh: blocks inflammasome-driven IL-1 beta release. THP-1 LPS/ATP IL-1B secretion, AlphaLISA, 16 h; hits give low values. activity change, % at 57.5 µM. 360,000 compounds, 4.7% hits; in the data active = activity change below about -50%; inconclusive = mostly about -30% to -49%
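Secreted IL-1B measured by AlphaLISA bead assay after 16 h compound exposure of THP-1 cells; compounds (final up to 57.5 uM) added 1 h before LPS (250 ng/mL) and ATP (1.25 mM) stimulation; lower signal means less secretion.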
HT1080-NT tox: kills 2HG-producing HT-1080-NT fibrosarcoma cells. 360,000 compounds, 1.6% hits. AID 686970. HT-1080-NT fibrosarcoma viability, CellTiter-Glo ATP luminescence, 48 h. Potency, µM (top dose mostly 46.1 µM), actives largely listed as cytotoxic;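 note: NT is the 2HG producing partner of a matched IDH1 knockdown line; nearly all actives have a fitted effect of over 55% in size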
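HT-1080-NT fibrosarcoma cells (2HG-overproducing), 750 cells/well in RPMI with 5% FBS, dosed after 2 h and incubated 48 h at 37C. CellTiter-Glo luminescence normalized to DMSO and no-cell wells; concentration-response curves fitted and classed.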
Numbers stand for hits; . = inactive; ? = inconclusive; / = no result given; [ ] = remark or other dose. Unless noted, calls come from the whole dose curve; as a rule, active = well fitted curve in the direction sought with a large enough effect; inconclusive = small, poorly fitted or top-dose-only effect, or another doubt; inactive = no such curve, though single readings can be large; an effect the other way counts as inactive or inconclusive.

SMILES	KB-V1 MDR tox	HT1080 IDH1KD tx	KB-3-1 tox	IL1B secr inh	HT1080-NT tox
O=C(/C=C/c1ccc(-c2ccc(F)cc2)o1)N1CCCC1	.	.	.	-75.4	.
CC1(C)CC(N2CCCC2)=CC(=[N+]2CCCCC2)C1	.	?	5.2µM	.	?
CCCC[n+]1ccn(C2=C([O-])c3ccccc3C(=O)/C2=N\S(=O)(=O)c2ccccc2)c1	.	16µM	?	.	11µM
CN(C)C(=O)CCc1ccc2c3c([nH]c2c1)[C@]1(CCC2CCCC2)[C@@H](C(=O)N2CCOCC2)C[C@H](CC(=O)NCc2cccc(C(F)(F)F)c2)C(=O)N1CC3	.	.	.	-55.8	.
O=S(=O)(c1ccc(NC(=S)NCc2cccnc2)cc1)N1CCCCC1	.	10.3µM	.	.	?
CCN(Cc1ccccc1)C1CCN(Cc2ccc(SC)cc2)CC1	?	.	.	-72.2	.
Cc1ccnc(N2CCC(C(=O)Nc3ccc4c(c3)OCCO4)CC2)n1	?	.	.	.	.
COCC(=O)N1C[C@H](C)[C@H](OC)CN(C)C(=O)c2cc(NC(=O)Nc3cccc(F)c3)ccc2OC[C@@H]1C	.	.	.	.	.
CC(=O)c1cccc(NC(=O)Cc2cccs2)c1	.	.	.	.	.
CC(C)CCNC(=O)C(c1ccc(O)cc1)N(C(=O)C1COc2ccccc2O1)c1cccc(O)c1 (stereo not drawn)	.	?	.	-76	.
CNC(C)C(=O)NC(C(=O)N1CCCC1C(=O)NNc1ccccc1)C(C)C (stereo not drawn)	.	2.3µM	.	.	1.3µM
CCCCn1nnnc1C(c1cc2ccccc2o1)N1CCN(c2ccccc2F)CC1 (stereo not drawn)	?	.	.	.	.
COCCN(CC(=O)Nc1cc(Cl)ccc1-n1cncn1)Cc1nc2ccccc2c(=O)[nH]1	.	.	?	.	.[9.24 µM]
CC(=O)c1c(C)[nH]c(C(=O)Nc2nc(-c3ccc(-c4ccccc4)cc3)cs2)c1C	21µM	?	15µM	?	?
CSCCC(C(=O)NCc1ccccc1)n1c(C2CCN(C(C)=O)CC2)nc2ccccc21 (stereo not drawn)	.	.	?	-52	.
CC1CCCC(NC(=O)CN(C)CC(=O)Nc2cccc(F)c2)C1C (stereo not drawn)	.	.	.	.	.
CCC(C)NC(=O)c1c(N)n(/N=C/c2ccccn2)c2nc3ccccc3nc12 (stereo not drawn)	21µM	.	.	-83	.
COc1ccccc1N1CCN(C(=O)CCCCCn2c(=O)[nH]c3ccsc3c2=O)CC1	.	.	.	.	.
COc1ccccc1C1C=C(c2ccccc2)Nc2nnnn21 (stereo not drawn)	8.2µM	16µM	13µM	.	?
COc1cccc(CNC(=O)CSc2ncc(S(=O)(=O)c3ccc(Br)cc3)c(=O)[nH]2)c1	?	/	.	/	/
CCOc1cc(N2CCOCC2)c(OCC)cc1NC(=O)COC(=O)/C=C/c1ccc(OC(F)F)cc1	.	.	.	.	.
N=c1ccn(Cc2ccc(F)cc2)cc1	.	.	5.8µM	.	?
O=C(c1cccs1)N1CCN(Cc2cccc([N+](=O)[O-])c2)CC1	.	.	.	-53	.
O=C(c1c[nH]c(C(=O)C(Cl)(Cl)Cl)c1)c1c(F)cccc1F	.	.	.	-99	?
Cn1c(Oc2ccc(F)cc2F)c(C=O)c2ccccc21	.	.	.	-88	.
SMILES	KB-V1 MDR tox	HT1080 IDH1KD tx	KB-3-1 tox	IL1B secr inh	HT1080-NT tox
COCCCNC(=O)c1cc(-c2cccnc2)nc2ccccc12	.	.	.	.	.
NC(CO)c1csc(NC(=O)Nc2cccc(Cl)c2)n1 (stereo not drawn)	.	.	.	.	.
CC1(C)COC(Cc2ccccc2)=N1	.	.	?	.	.
COc1ccc(CCNC(=O)Cn2nc(C)c3c(C)n(-c4ccccc4)nc3c2=O)c(OC)c1	.	.	.	.	.
COc1ccccc1/C=C/C(=O)Nc1ccc2c(c1)CCC2	.	.	.	?	.
CCCCc1c(-c2ccccc2OC)ncn1Cc1ccc(Cl)cc1	21µM	18µM	?	?	?
C=CCNC(=S)N/N=C(\C)c1cc(OC)c(OC)c(OC)c1	15µM	.	.	.	.
COc1ccc(C(CNc2ncnc3sccc23)N(C)C)cc1OC (stereo not drawn)	?	.	.	.	.
CCCCN(C(=O)C1CC(=O)N(CCc2ccc(OC)c(OC)c2)C1)c1c(N)n(CC(C)C)c(=O)[nH]c1=O (stereo not drawn)	?	.	.	.	.
Cc1cccc(-n2c(O)c(/C=N/NC(=O)c3ccccc3Cl)c3ccccc3c2=O)n1	.	?	?	.	.
